# Results from PubChem BioAssay (NCATS).
# Several values for one entry are separate records, joined by “and”; a condition that tells them apart may be missing. Equal values may be shown once. A number with no mark means an inactive call. Results filed as inconclusive are left out. Activity calls are given as the source filed them. Unless noted, calls come from the whole dose curve; as a rule, active = well fitted curve in the direction sought with a large enough effect; inconclusive = small, poorly fitted or top-dose-only effect, or another doubt; inactive = no such curve, though single readings can be large; an effect the other way counts as inactive or inconclusive.
# Key:
# [1] = qHTS assay for small molecule agonists of the antioxidant response element (ARE) signaling pathway (AID 651741; active = well fitted activation curve with a large enough effect in the signal ratio; the % refers to the signal ratio; note: potency is the fitted concentration of half-maximal effect; for activation: % of control where 0% means no effect); conditions: HepG2 ARE-bla reporter, beta-lactamase FRET ratio, 16 h; series mostly up to 96 µM
# Outline: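 Reporter: beta-lactamase under ARE, stably in HepG2. Exposure: 16 h, 37 C, compounds delivered in DMSO by pin tool after 5 h cell preincubation. Readout: FRET substrate fluorescence after 2 h at RT.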
# [2] = qHTS assay for small molecule activators of the p53 signaling pathway (AID 651743; active = well fitted activation curve with a large enough effect in the signal ratio, not every such curve was filed as active; the % refers to the signal ratio; note: potency is the fitted concentration of half-maximal effect; for activation: % of control where 0% means no effect); conditions: HCT-116 p53RE-bla, beta-lactamase FRET ratio, 16 h; activation: stronger effect = higher value
# Outline: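 Agonist-mode quantitative HTS in HCT-116 cells carrying a p53-response-element beta-lactamase reporter; 16 h compound treatment at 37 C, then FRET substrate loading for 2 h at room temperature and fluorescence read.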
# [3] = qHTS assay for small molecule activators of the nuclear factor-kappa B (NF-kB) signaling pathway (AID 651749; active = well fitted activation curve with a large enough effect in the signal ratio; the % refers to the signal ratio; note: % of control where 0% means no effect); conditions: NF-kB-bla ME-180 cells, beta-lactamase FRET ratio, 16 h; stronger effect = higher value
# Outline: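 Human ME-180 cervical cells with an NF-kB-bla construct; compounds added via 23 nL pin transfer, DMSO as vehicle; incubation 16 hr. Reporter activity measured by FRET disruption.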
# [4] = qHTS assay for environmental chemicals that activate the Aryl hydrocarbon Receptor (AhR) signaling pathway (AID 651777); conditions: 1A2-DRE human hepatoma cells, luciferase, 24 h; activation: stronger effect = higher value; note: nearly all actives have a fitted effect of over 15% in size; note: potency is the fitted concentration of half-maximal effect; for activation: % of control where 0% means no effect
# Outline: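 Induction of CYP1A2 transcription through AhR is detected by luciferase in 1A2-DRE hepatoma cells. Compounds or DMSO act for 24 hr at 37 C before a 30 min One-Glo step at room temperature.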
# [5] = target: Peroxisome proliferator-activated receptor alpha (Homo sapiens) (UniProt Q07869); test: qHTS assay for small molecule agonists of the peroxisome proliferator-activated receptor alpha (PPARalpha) signaling pathway (AID 651778); conditions: PathHunter PPARalpha complementation, chemiluminescence, 6 h; stronger effect = higher value; note: % of control where 0% means no effect
# Peroxisome proliferator-activated receptor alpha (Homo sapiens), sequence (Q07869 whole entry, looked up): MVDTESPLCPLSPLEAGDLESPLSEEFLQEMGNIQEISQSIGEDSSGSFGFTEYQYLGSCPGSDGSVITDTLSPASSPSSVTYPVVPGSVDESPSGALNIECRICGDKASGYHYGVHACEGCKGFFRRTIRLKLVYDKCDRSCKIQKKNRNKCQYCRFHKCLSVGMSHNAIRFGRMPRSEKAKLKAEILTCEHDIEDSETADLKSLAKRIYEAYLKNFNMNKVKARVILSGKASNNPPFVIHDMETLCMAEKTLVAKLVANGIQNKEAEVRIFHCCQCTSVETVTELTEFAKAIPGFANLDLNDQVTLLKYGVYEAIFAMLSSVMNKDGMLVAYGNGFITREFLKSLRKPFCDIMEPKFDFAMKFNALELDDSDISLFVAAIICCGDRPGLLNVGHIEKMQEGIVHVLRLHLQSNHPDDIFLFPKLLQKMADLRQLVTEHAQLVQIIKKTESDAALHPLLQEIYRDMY
# Outline: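 Cells plated at 2,000/well and held overnight at 37 C, 5% CO2, then compound added by pin tool for 6 hr; after PathHunter detection reagent and 60 min at room temperature, chemiluminescence from enzyme complementation was read.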
# [6] = qHTS assay for small molecule agonists of the antioxidant response element (ARE) signaling pathway measured by Nrf2-dependant transcriptional activity (AID 720636; active = well fitted curve in the direction sought with a large enough effect in the repeat runs; an effect the other way counts as inactive or inconclusive; note: potency is the fitted concentration of half-maximal effect;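 for activation: HepG2 cells with an ARE-driven luciferase reporter; % of control where 0% means no effect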); conditions: ARE-luc HepG2, Nrf2 luciferase reporter, 16 h; series mostly up to 92.4 µM
# Outline: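 We exposed ARE-luc HepG2 cells, seeded in assay medium with 1% dialyzed FBS and allowed 6 hr to adhere, to test compounds overnight (16 hr, 37 C) before measuring luciferase with ONE-Glo.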
# [7] = qHTS assay for small molecule disruptors of the mitochondrial membrane potential - 1 hr assay (AID 651754; calls by dose curve; note: nearly all actives have a fitted effect of over 35% in size; note: potency is the fitted concentration of half-maximal effect); conditions: series mostly up to 92.2 µM
# Outline: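 Loss of mitochondrial potential shifts the cationic dye from red mitochondrial aggregates to green cytoplasmic monomers. Cells (HepG2) are treated with compound for 1 hr before a 30 min dye incubation at 37C.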
# [8] = qHTS assay for small molecule disruptors of the mitochondrial membrane potential - 5 hr assay (AID 651755; calls by dose curve; note: nearly all actives have a fitted effect of over 40% in size; note: potency is the fitted concentration of half-maximal effect); conditions: JC-1-type ratio dye; series mostly up to 92.2 µM
# Outline: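 Seed HepG2 overnight, add compound, incubate 5 hr at 37C and 5% CO2, stain 30 min with Mito-MPS, then measure monomer (490/535 nm) and aggregate (540/590 nm) fluorescence.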
# [9] = target: Tumor necrosis factor (Homo sapiens) (UniProt P01375); test: qHTS assay to identify small molecules that stimulate Tumor Necrosis Factor-alpha (TNF-alpha) secretion (AID 651757; active = well fitted curve in the direction sought with a large enough effect in the signal ratio; the % refers to the signal ratio; note: 0% is about no effect); conditions: Human cells, HTRF 665/615 ratio; series mostly up to 92.2 µM
# Tumor necrosis factor (Homo sapiens), sequence (P01375 whole entry, looked up): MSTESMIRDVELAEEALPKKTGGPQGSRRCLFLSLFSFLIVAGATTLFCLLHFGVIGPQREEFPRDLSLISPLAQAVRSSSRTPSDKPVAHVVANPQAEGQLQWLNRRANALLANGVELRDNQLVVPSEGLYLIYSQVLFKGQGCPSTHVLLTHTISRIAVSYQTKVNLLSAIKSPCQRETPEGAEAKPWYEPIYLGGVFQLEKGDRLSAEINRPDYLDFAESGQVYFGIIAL
# Outline: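 Human monocytic THP-1 cells are plated, treated with compound and held at 37 C for 17 hrs. Labeled anti-TNF-alpha antibody mixture is then added; after 3 hr at room temperature, TR-FRET signal reports secreted TNF-alpha.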
# [10] = target: Nuclear receptor ROR-gamma (Homo sapiens) (UniProt P51449); test: qHTS assay for small molecule antagonists of the retinoid-related orphan receptor gamma (ROR-gamma) signaling pathway (AID 651802); conditions: ROR-gamma antagonist cell reporter assay; series mostly up to 92.2 µM; note: nearly all actives have a fitted effect of over 60% in size; note: potency is the fitted concentration of half-maximal effect
# Nuclear receptor ROR-gamma (Homo sapiens), sequence (P51449 whole entry, looked up): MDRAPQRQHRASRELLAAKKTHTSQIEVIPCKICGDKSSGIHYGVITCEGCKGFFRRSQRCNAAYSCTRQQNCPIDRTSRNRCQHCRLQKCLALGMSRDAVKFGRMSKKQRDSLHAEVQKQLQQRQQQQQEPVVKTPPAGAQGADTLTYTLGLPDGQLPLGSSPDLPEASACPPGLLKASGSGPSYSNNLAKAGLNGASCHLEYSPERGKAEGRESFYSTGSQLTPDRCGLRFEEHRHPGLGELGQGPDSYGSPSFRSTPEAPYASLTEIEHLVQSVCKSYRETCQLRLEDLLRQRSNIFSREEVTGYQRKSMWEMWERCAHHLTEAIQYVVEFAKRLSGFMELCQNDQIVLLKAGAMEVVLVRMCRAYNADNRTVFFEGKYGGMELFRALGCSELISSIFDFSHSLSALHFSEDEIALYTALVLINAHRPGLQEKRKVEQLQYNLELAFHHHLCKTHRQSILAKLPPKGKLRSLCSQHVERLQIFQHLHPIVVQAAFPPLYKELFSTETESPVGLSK
# Outline: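 Steps: cells dispensed; compound or DMSO transferred by pin tool; doxycycline added to induce the ROR response element-driven luciferase; plates held 16hr at 37C; ONE-Glo added and luminescence measured.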
# [11] = qHTS assay for small molecule antagonists of the retinoid-related orphan receptor gamma (ROR-gamma) signaling pathway - cell viability counter screen (AID 720652; active = well fitted curve in the direction sought with a large enough effect in the repeat runs; an effect the other way counts as inactive or inconclusive;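 note: CHO reporter cells with doxycycline-induced ROR-gamma expression; compound exposure lasted 16 hr before ATP read; % is set by controls: 0 for no effect and ±100 for the full control effect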); conditions: RORgamma reporter cell line viability counter screen; series mostly up to 92.2 µM
# Outline: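 Steps: seed CHO cells bearing TET-inducible ROR and ROR response element-luciferase; rest 5 hr at 37 C; add compound, then doxycycline; incubate 16 hr; add CellTiter-Glo and read luminescence as ATP-based viability.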
Compound,Potency [1],activation [2],activation [3],activation [4],max response [5],Potency [6],Potency [7],Potency [8],Potency [9],Potency [10],outcome [11],Potency [2],Potency [4]
CC(C)CCC[C@@H](C)[C@H]1CC[C@H]2[C@@H]3CC=C4C[C@@H](O)CC[C@]4(C)[C@H]3CC[C@]12C,54.5 µM (active),-0.872%,0.0919%,-1.61%,-0.612%,inactive,,,,,,,
CO[C@@H]1[C@H](OC(=O)/C=C/C=C/C=C/C=C/C(=O)O)CC[C@]2(CO2)[C@H]1[C@@]1(C)O[C@@H]1CC=C(C)C,13.7 µM (active),-4.17%,-0.892%,1.85%,-0.833%,,,,,,,,
CC[C@H]1OC(=O)[C@H](C)[C@@H](O[C@H]2C[C@@](C)(OC)[C@@H](O)[C@H](C)O2)[C@H](C)[C@@H](O[C@@H]2O[C@H](C)C[C@H](N(C)C)[C@H]2O)[C@](C)(O)C[C@@H](C)CN(C)[C@H](C)[C@@H](O)[C@]1(C)O,inactive,-5.82%,-0.197%,0.789%,-5.78%,inactive,inactive,inactive,inactive,inactive,inactive,,
CC(C)(C)CC(C)(C)c1ccc(OCCO)cc1,37.6 µM (active),9.34%,0.716%,2.97%,20.4%,inactive,inactive,,inactive,42.2 µM (active),,,
CCCCCCCCCCCCCCCCCC(=O)OC[C@@H](O)[C@H]1OC[C@H](O)[C@H]1O,inactive,-1.65%,-0.074%,0.366%,12.5%,inactive,,,,,,,
NCCO/C=C/[C@H](N)C(=O)O,inactive,7.75%,-5.26%,1.28%,2.79%,inactive,,,,,,,
C[Si](C)(C)O[Si](C)(C)C,inactive,-3.5%,-1.12%,1.01%,-0.124%,inactive,,,,,,,
ClC(Cl)Cl,inactive,0.456%,-1.06%,-0.58%,0.366%,inactive,inactive,inactive,inactive,,inactive,,
c1ccc2ccccc2c1,inactive,-7.12% and -1.33%,0.258% and -0.756%,0.0968% and 0.369%,-3.91% and 0.0956%,inactive,,,inactive,inactive,inactive,,
C[C@H](CCC(=O)O)[C@H]1CC[C@H]2[C@@H]3CC[C@@H]4C[C@H](O)CC[C@]4(C)[C@H]3C[C@H](O)[C@]12C,66.8 µM (active),-2.17%,0.346%,-0.635%,-0.194%,inactive,inactive,inactive,inactive,,inactive,,
Nc1nccs1,inactive,2.07%,0.221%,1.04%,-4.35%,inactive,,,inactive,inactive,,,
O=c1n(CC2CO2)c(=O)n(CC2CO2)c(=O)n1CC1CO1 (centres undefined),7.5 µM (active) and 6.86 µM (active),,-0.976% and -0.874%,1.5% and 3.12%,-0.847% and -0.241%,59.6 µM (active) and 61.1 µM (active),inactive,inactive,,inactive,inactive,15.8 µM (active) and 39.8 µM (active),
COC(=O)c1ccccc1O,inactive,0.469% and 1.6%,-1.33% and 1.01%,0.888% and 1.53%,-2.75% and -2.44%,inactive,,,inactive,inactive,inactive,,
CO/N=C(/C(=O)N[C@@H]1C(=O)N2C(C(=O)O)=C(COC(N)=O)CS[C@H]12)c1ccco1,42.2 µM (active),1.84%,-0.141%,-0.274%,-0.921%,inactive,inactive,inactive,inactive,inactive,inactive,,
Nc1ccc(N=Nc2ccccc2)c(N)n1,19.3 µM (active) and 37.6 µM (active),2.09% and 13.7%,-0.825%,,-8.45% and -6.87%,,18.8 µM (active),16.8 µM (active),,inactive,,,39.8 µM (active) and 44.7 µM (active)
Cc1ccc(S(=O)(=O)NCl)cc1,inactive,-0.574%,,-2.28%,-0.128%,inactive,,,,,,,
